According to ChEMBL document CHEMBL3433997, “St. Jude Leishmania screening dataset” (2016):

What was measured:
Format in all cases: functional
[1] = biological target: Solute carrier family 2, facilitated glucose transporter member 1 (Homo sapiens) (UniProt P11166); test: ST_JUDE_LEISH: Cytotoxicity at 2uM final concentration against transgenic Leishmania Mexicana promastigotes LmGLUT1 that are glucose transport deficient and complemented with the human glucose transporter GLUT1. Activity is measured by DNA content using SYBR green in vitro
Solute carrier family 2, facilitated glucose transporter member 1 (Homo sapiens), sequence (P11166 whole entry): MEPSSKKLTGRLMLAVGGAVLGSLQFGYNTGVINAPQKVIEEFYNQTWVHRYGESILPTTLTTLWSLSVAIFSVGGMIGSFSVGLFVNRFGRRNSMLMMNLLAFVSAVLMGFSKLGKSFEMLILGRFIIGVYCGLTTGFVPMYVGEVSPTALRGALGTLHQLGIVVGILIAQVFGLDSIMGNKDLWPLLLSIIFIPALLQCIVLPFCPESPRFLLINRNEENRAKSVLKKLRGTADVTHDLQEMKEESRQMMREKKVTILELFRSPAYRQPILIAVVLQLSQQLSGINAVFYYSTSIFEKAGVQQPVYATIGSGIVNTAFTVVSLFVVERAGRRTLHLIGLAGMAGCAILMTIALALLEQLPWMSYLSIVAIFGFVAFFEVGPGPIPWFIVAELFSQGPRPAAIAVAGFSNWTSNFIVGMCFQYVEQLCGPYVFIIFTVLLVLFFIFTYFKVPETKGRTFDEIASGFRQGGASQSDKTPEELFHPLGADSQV

[2] = biological target: Hexose transporter 1 (Plasmodium falciparum) (UniProt O97467); test: ST_JUDE_LEISH: Cytotoxicity at 2uM final concentration against transgenic Leishmania Mexicana promastigotes LmPfHT that are glucose transport deficient and complemented with the Plasmodium falciparum hexose transporter. Activity is measured by DNA content using SYBR green in vitro
[3] = biological target: Glucose transporter (Leishmania mexicana) (UniProt O61059); test: ST_JUDE_LEISH: Cytotoxicity at 2uM final concentration against transgenic Leishmania Mexicana promastigotes LmGT2 that are glucose transport deficient and complemented with the L. Mexicana glucose transporter 2. Activity is measured by DNA content using SYBR green in vitro

| SMILES | inhibition [1] | inhibition [2] | inhibition [3] |
| --- | --- | --- | --- |
| O=C(NNC(=O)c1ccc(CN2CCC(c3nc4ccccc4[nH]3)CC2)cc1)Nc1ccc(Oc2ccccc2)cc1 | 2.4% | 2.34% | 1.36% |
| COc1ccc2nccc([C@@H](O)CN3CCC(NCc4cc5cccc(O)c5c(=O)[nH]4)CC3)c2c1 | 13.7% | 31.5% | 1.42% |
| CC1(CCCCN2CCC(Cc3ccccc3)CC2)C(=O)Nc2ccccc21 (stereo not drawn) | 6.25% | 5.65% | 4.71% |
| CCC/C=C/c1c(CNCCCNc2cc(=O)c3ccccc3[nH]2)sc(CC)c1Br | 0.5% | 1.29% | 0.32% |
| C=C[C@H]1CN(CCCCCCC)CC[C@H]1CCN(C)c1ccnc2ccc(OC)cc12 | 1.17% | 2.44% | 2.13% |
| c1ccc2[nH]c(-c3ccc(-c4ccc(CN5CCN(c6ccncc6)CC5)cc4)cc3)nc2c1 | 21.3% | 15.4% | 6.31% |
| CN1CCCC1CCNCc1cccc(-c2cnc(N3CCCC(C)(C)C3)nc2)c1 (stereo not drawn) | 108% | 103% | 104% |
| NC(=O)c1cccc(C(=O)Nc2cccc(-c3cccc(-c4nc5cc(F)ccc5[nH]4)c3)c2)c1 | -0.39% | 0.68% | -0.72% |
| CN(C(=O)/C=C/c1cc(C(F)(F)F)ccc1F)C1CCN(CCCCCNC(=O)/C=C/c2ccc(Cl)c(Cl)c2)CC1 | 3.67% | 3.45% | 2.56% |
| Oc1ccc(CCNCCCCCCNCCc2ccc(Br)cc2)cc1O | 3.51% | 2.35% | 0.85% |
| CS(=O)(=O)N(c1ccccc1)c1cc(C(=O)N[C@@H](Cc2ccccc2)[C@H](O)CNC2CCCCC2)cc(N2CCCC2=O)c1 | 1.9% | 1.63% | 0.49% |
